Measured values taken from PMC13494018.
A number with no mark means an inactive call. How the calls were made is not given here.

B1: d8r1_design_ppi_1305_dldesign_0_cycle0_af2pred (protein)
chain: ARAEELAEALLAKAKELSKLPMGEAAKAAAAEARALAEQDPETALAAAELAYKRASEDPSVSSKVRALLGAALGAATQQLAAQKAAA
B2: d8r1_design_ppi_955_dldesign_0_cycle0_af2pred (protein)
chain: LYAELAARVRAIMAAAGMSPREADTVAAFALAAAADPELEEAMREKMRKAAGPEFEPAVEEAIALAREAAAAL
B3: d8r1_design_ppi_502_dldesign_0_cycle1_af2pred (protein)
chain: SLEELVAKAEKYLKEAAKLSPASLAPSVANALAGITEAAKVSPKAAYNLAKSFLDYVKKNGTAEAAKEAEKALEELEKAAK
B4: d8r1_design_ppi_371_dldesign_0_cycle0_af2pred (protein)
chain: SAEKAALLAQGKAYFATAKAAAAAAIKLKEAGGSEKTVQALIEQAKAAGEKATALFEAYDPELGKKVKEEVDALLAAAKA
B5: d8r1_design_ppi_36_dldesign_0_cycle0_af2pred (protein)
chain: REEVRAKLEAAAAALREVDPVAGEGFRRLAELAFSGEVNGAWAALASLLEHYLPAAEAHDPELGAIVAEAREAALEEWERIQAE
B6: d8r1_design_ppi_1493_dldesign_0_cycle0_af2pred (protein)
chain: EEEKKKLREEAIKLAKKAAEIAKKSENAKEVIEEIEKAIKYLEEGDYEKAAKELAKAGRLADPEARGYINRALLKVGEAK
B7: d8r1_design_ppi_1316_dldesign_0_cycle1_af2pred (protein)
chain: SAVAKAAAAAAAAAKKALASHPAIGAAVARSIELGKLEEAAAFATAAAKALIGEEAGEALGKELDKLVAAAKAAA
B8: d8r1_design_ppi_863_dldesign_0_cycle0_af2pred (protein)
chain: SRAERLIEEAERLAKEAKEAAKRVADSPVAPRAKALADATEAFAKGLKAAAAAGGSMEDQEALLRAARNTAEAAKILAEEAEAARAA
B9: d8r1_design_ppi_423_dldesign_0_cycle0_af2pred (protein)
chain: SEFDKNMELLKEAGAAISELTARARAEADAAAAEGPDAVRAVAAERIEEARRITEELGEKSSLKESFRGMAERTARTIEAYAAAVIA
B10: d8r1_design_ppi_429_dldesign_0_cycle1_af2pred (protein)
chain: AAAALAAAAAEGAIELAEYQVEIGNLEAARAFVEGALRAAARADPATAAELRARARAVLEEAERRHKERLEA
B11: d8r1_design_ppi_1220_dldesign_0_cycle1_af2pred (protein)
chain: AEERAEELAKEAFKLLSEAAKAAATATTEEQVKKGEELAEKAKKLAEELLKEDPSKKGLSEGIKRAAEKVKKAAEEKKKEL
B12: d8r1_design_ppi_306_dldesign_0_cycle0_af2pred (protein)
chain: DAARRAKAEALLKQAKEDFKKFAEQAKKEGPSVLKALKNINESVAEHLKKLDPELGEELKKYGEELIKKAEE
B13: d8r1_design_ppi_1471_dldesign_0_cycle0_af2pred (protein)
chain: MDDSFGKNVIIDAEREIKRFEEAAKKAEEEDKEVAKEIKKIAEEIKKEAEKIKKGEGKLEHSKKALEAMSKGARLVAEFKAK
B14: d8r1_design_ppi_638_dldesign_0_cycle1_af2pred (protein)
chain: GDARALRRAADNLARRALEELAAQTATAARAAEVAALLEAGRTEGAAKLAEAAALAAADPLLARAGAYLAAAADFLALAEREE
B15: d8r1_design_ppi_699_dldesign_0_cycle0_af2pred (protein)
chain: AAVAAAAAAGKAAIEKIEKAAKEAEKINKESGKALKSLAEQAKKLLAEGIANPATRDAKLAGVNNIAAGAETLAKALKEEKA
B16: d8r1_design_ppi_246_dldesign_0_cycle1_af2pred (protein)
chain: ADPEAAARARAAAAVAGATELLKANPANTPAFAAANAEALADSPAAPEAKAAMAKIAAEAEKAAAARKAAEEAAK
B17: d8r1_design_ppi_149_dldesign_0_cycle0_af2pred (protein)
chain: DEAAEIFAKALDEMDKKVKEAKEEVKKALEEGEKKDPEEAKKKAKEIIEKAIKELKEIAEKAAKKVPKLGPAAKATAEATAKVLK
B18: d8r1_design_ppi_569_dldesign_0_cycle0_af2pred (protein)
chain: EPSPRVQALLHVGRAAATLIAASGTEAGRAAAAELARLAFEAAASSPEEGQKLLEEALARADEVAAGLPADAAAAVRAHLEAALAAMK
B19: d8r1_design_ppi_1206_dldesign_0_cycle1_af2pred (protein)
chain: SPAAQWAALDADLKQARELAKKAKEVGNEEEAKKVEAALKKAEAAAAAARADPSLYHEARRAVGEAQVEALKVISKG
B20: d8r1_design_ppi_1379_dldesign_0_cycle1_af2pred (protein)
chain: SAAAGAAVAAAGIAAMRAGAAADGLAGARAAAREAARAAMALFRKDPDAGAAALAALDAAWAAISAALAA
B21: d8r1_design_ppi_640_dldesign_0_cycle0_af2pred (protein)
chain: SEEEEKKAEYLKKAGAAASRAGKVAAANAGNPEIQALAKKAAKALNEAFASNVEEAKKKAEEVEKLAAEAEALAA
B22: d8r1_design_ppi_156_dldesign_0_cycle0_af2pred (protein)
chain: MEEEREREEERRREARRMAQALENAAEAVAARAAAASPAEQPALARAAESLAAAAKVLQKEDPELGAAVEKRAEAILAEIRAR
B23: d8r1_design_ppi_679_dldesign_0_cycle0_af2pred (protein)
chain: AAAAARAAIVDETIARIRAELASRPSLAAFAESVLRRGLALGNEAEAARNVAAMLEAAGATAAAAVAREAAARIEAL
B24: d8r1_design_ppi_636_dldesign_0_cycle0_af2pred (protein)
chain: DYMDALAAMLKAAAEARALAAAGGDAAAIEAALAKAKELGEEAGKLKGESAKGFAEKVIANVEATIAAAKAARAA
B25: d8r1_design_ppi_655_dldesign_0_cycle1_af2pred (protein)
chain: DDNKAAANAAKTGGNSSNERAKKLLAAGIASGDKALIAQAATLFANAATLYAFANAKTGPEYQANVDAAKANQAAANAALA
B26: d8r1_design_ppi_353_dldesign_0_cycle1_af2pred (protein)
chain: TAAAKAAADAALANLQAFLDVVVAADPQNIARVEKAAQIAISGGKVLAAQHPEVADYAAGAATAAAQAAVDRAKALAAA
B27: d8r1_design_ppi_302_dldesign_0_cycle1_af2pred (protein)
chain: DEEEGKKSALKAAETARRLAEEAAKQAKEKAADPALAKKYVAKAKAYAKAAEDIAKGFPDNAEIKAAAKEAKKAAQQAKEALKA
B28: d8r1_design_ppi_93_dldesign_0_cycle1_af2pred (protein)
chain: ENKSIAQGLLKAMKAAYEQAKKSGKAAQLKATAEAAKAAAKKAKELGDEETAKELEKLAKEAKELAEKAAAAAA
B29: d8r1_design_ppi_877_dldesign_0_cycle1_af2pred (protein)
chain: ALAAEAAAAIAKARELLKEIKETGKESKSESVRRFAEGVARKVQALIDQAEAAAADPATALALAKAALKLAEEGLAAVKTLKKAYEE
B30: d8r1_design_ppi_429_dldesign_0_cycle0_af2pred (protein)
chain: AAAARAAAAAEGAIAAAKLAGESGNLEALKAFVEAAHAAAAKADPATAAALKAKADATLEAAKKAFKEKEEA
B31: d8r1_design_ppi_41_dldesign_0_cycle1_af2pred (protein)
chain: RGEEILKKAKEAATRALQLASKDPSLLPLALKALALASEAGYAIAHEGVEKGEELAEKAEKLTEEIEKLAE
B32: d8r1_design_ppi_991_dldesign_0_cycle0_af2pred (protein)
chain: AAAALTAAVAASIKGLAELARKAIDDKSVVKAAANAAKSAAALDKALGKEMSKKLEEAAKKSPEEAVKTIEEVAAKVAAAAAA
B33: d8r1_design_ppi_1325_dldesign_0_cycle0_af2pred (protein)
chain: SSGKEKAAEYRAKADALAAQESPETQAQLRALAERVLKAAEEGVEALAKAAAEAAAFGAATSPTAQAAAREAIAAGVAL
B34: d8r1_design_ppi_1319_dldesign_0_cycle1_af2pred (protein)
chain: AAAEELKTLAAESIGLIDQAEKALKAGTDELNYLKLVAASARKLGPEIAKLVTAALKAAKAGDKETALKYLKEARKLAEKIAA
B35: d8r1_design_ppi_1240_dldesign_0_cycle1_af2pred (protein)
chain: DDATLKQAAALIAEGQAAAAQATTDPAYAAKAKEAYKKAGEVYPESSEFFNIAGEKTAQAALDKYKAAQAAAAAAAA
B36: d8r1_design_ppi_988_dldesign_0_cycle1_af2pred (protein)
chain: SEAAMAAAIAAAHAAAQAVVAADPAAAPFARALMSYAMLAVSDPAAGLAGLAAVAEAAAAAGAAAMAAVAAATRAALAAAHA
B37: d8r1_design_ppi_479_dldesign_0_cycle1_af2pred (protein)
chain: AELAKEAKELAEKGIADPSKAPEAAREIAELFAEAVKKGDNEAAAEAHAELSRIYAANPEAGREGHILAAQLMSKYAVES
B38: d8r1_design_ppi_414_dldesign_0_cycle0_af2pred (protein)
chain: MEEELKKIKELGKKAAKLAEEEGEEGFKKAIAELEKAAAEAAKGEKAKELQKLVGQGIIDVGKAAYKKEEKKEEELAK

Each binder was assayed against PDL1, Q9NZQ7.
Chain of PDL1, Q9NZQ7 (Q9NZQ7 whole entry): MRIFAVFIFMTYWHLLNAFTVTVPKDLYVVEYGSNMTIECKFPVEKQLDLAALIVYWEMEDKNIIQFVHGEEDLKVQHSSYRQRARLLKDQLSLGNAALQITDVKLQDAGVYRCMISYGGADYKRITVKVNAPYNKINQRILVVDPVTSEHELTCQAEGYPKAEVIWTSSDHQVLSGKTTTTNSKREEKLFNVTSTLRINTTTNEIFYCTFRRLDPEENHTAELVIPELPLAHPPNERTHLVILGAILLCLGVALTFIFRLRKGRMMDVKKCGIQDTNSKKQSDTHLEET

| Binder | binding in a display sort |
| --- | --- |
| B1 | not found |
| B2 | not found |
| B3 | not found |
| B4 | not found |
| B5 | not found |
| B6 | not found |
| B7 | not found |
| B8 | not found |
| B9 | not found |
| B10 | not found |
| B11 | not found |
| B12 | not found |
| B13 | not found |
| B14 | not found |
| B15 | not found |
| B16 | not found |
| B17 | not found |
| B18 | not found |
| B19 | not found |

| Binder | binding in a display sort |
| --- | --- |
| B20 | not found |
| B21 | not found |
| B22 | not found |
| B23 | not found |
| B24 | not found |
| B25 | not found |
| B26 | not found |
| B27 | not found |
| B28 | not found |
| B29 | not found |
| B30 | not found |
| B31 | not found |
| B32 | not found |
| B33 | not found |
| B34 | not found |
| B35 | not found |
| B36 | not found |
| B37 | not found |
| B38 | not found |
